# Source: the supplement of paper PMC8728848
# Only a selection was taken, and the strongest signals are over-represented in it overall.
# B1: Pbx2CASH domain (Cryptococcus neoformans) (protein)
# chain: GIPGPNRLYRLSGPIIFTAADQEIATYGYPTGSERAVLRVEGRNTATAIQGDCRRCARVSVKNLVVDGNRKKLGRMRDFQLATGLVVLGGNEGQSIQNSWIKNPRGFTAIHIREGDKLQCSGARVEKNEIGPVGEEYDPEKDGDDPEMSPLGRPLADGVSIACRDSFIRDNTFRDNTDAAIVVYCSPGTLIHA
# Experiments:
# Test in all cases: glycan array binding signal (z-score within array); higher = stronger binding
# Conditions in all cases: glycan notation: IUPAC condensed, linker removed
# [1] = target: Fuc(a1-2)Gal(b1-3)GalNAc(b1-4)[Neu5Ac(a2-3)]Gal(b1-4)Glc
# Procedure, shortened: (§1)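 Glycan array data were curated from 3228 arrays in the Consortium for Functional Glycomics database and kept only where the protein sequence was available. Glycan names were converted to IUPAC-condensed notation, and columns mapping to the same glycan were averaged. The binding signal is a within-array Z-score, averaged across arrays of the same protein sequence at different concentrations or buffers and across linkers. Negative Z-scores can be read as non-binding.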
# [2] = target: Fuc(a1-2)Gal(b1-3)[Fuc(a1-4)]GlcNAc(b1-2)Man(a1-3)[Fuc(a1-2)Gal(b1-3)[Fuc(a1-4)]GlcNAc(b1-2)Man(a1-3)]Man(b1-4)GlcNAc(b1-4)GlcNAc
# Procedure, shortened: as §1
# [3] = target: Fuc(a1-2)Gal(b1-3)[Fuc(a1-4)]GlcNAc(b1-3)[Gal(b1-4)GlcNAc(b1-6)]Gal(b1-4)Glc
# Procedure, shortened: as §1
# [4] = target: Fuc(a1-2)Gal(b1-4)GlcNAc(b1-2)Man(a1-3)[Fuc(a1-2)Gal(b1-4)GlcNAc(b1-2)Man(a1-6)]Man(b1-4)GlcNAc(b1-4)[Fuc(a1-6)]GlcNAc
# Procedure, shortened: as §1
# [5] = target: Fuc(a1-2)Gal(b1-4)[Fuc(a1-3)]GlcNAc(b1-3)GalNAc
# Procedure, shortened: as §1
# [6] = target: Fuc(a1-2)Gal(b1-4)[Fuc(a1-3)]GlcNAc(b1-3)[Neu5Ac(a2-6)Gal(b1-4)GlcNAc(b1-6)]Gal(b1-4)Glc
# Procedure, shortened: as §1
# [7] = target: Fuc(a1-2)[Gal(a1-3)]Gal(b1-4)[Fuc(a1-3)]GlcNAc
# Procedure, shortened: as §1
# [8] = target: Fuc(a1-2)[GalNAc(a1-3)]Gal(b1-4)GlcNAc(b1-2)Man(a1-3)[Fuc(a1-2)[GalNAc(a1-3)]Gal(b1-4)GlcNAc(b1-2)Man(a1-6)]Man(b1-4)GlcNAc(b1-4)[Fuc(a1-6)]GlcNAc
# Procedure, shortened: as §1
# [9] = target: Fuc(a1-2)[GalNAc(a1-3)]Gal(b1-4)[Fuc(a1-3)]GlcNAc(b1-3)GalNAc
# Procedure, shortened: as §1
# Fuc(a1-3)GlcNAc = target: Fuc(a1-3)GlcNAc
# Procedure, shortened: as §1
# [10] = target: Fuc(a1-3)[Gal(b1-4)]GlcNAc(b1-2)Man(a1-3)[Fuc(a1-3)[Gal(b1-4)]GlcNAc(b1-2)Man(a1-6)]Man(b1-4)GlcNAc(b1-4)GlcNAc
# Procedure, shortened: as §1
# Gal(a1-3)Gal(b1-3)GlcNAc = target: Gal(a1-3)Gal(b1-3)GlcNAc
# Procedure, shortened: as §1
# [11] = target: Gal(a1-3)Gal(b1-3)GlcNAc(b1-2)Man
# Procedure, shortened: as §1
# [12] = target: Gal(a1-3)Gal(b1-3)[Fuc(a1-4)]GlcNAc(b1-2)Man(a1-3)[Gal(a1-3)Gal(b1-3)[Fuc(a1-4)]GlcNAc(b1-2)Man(a1-6)]Man(b1-4)GlcNAc(b1-4)GlcNAc
# Procedure, shortened: as §1
# [13] = target: Gal(a1-3)Gal(b1-4)GlcNAc(b1-2)Man(a1-3)[Gal(a1-3)Gal(b1-4)GlcNAc(b1-2)Man(a1-6)]Man(b1-4)GlcNAc(b1-4)GlcNAc
# Procedure, shortened: as §1
# [14] = target: Gal(a1-3)Gal(b1-4)GlcNAc(b1-6)GalNAc
# Procedure, shortened: as §1
# Gal(b1-2)Gal = target: Gal(b1-2)Gal
# Procedure, shortened: as §1
# [15] = target: Gal(b1-3)GlcNAc(b1-3)Gal(b1-4)GlcNAc(b1-2)[Gal(b1-3)GlcNAc(b1-3)Gal(b1-4)GlcNAc(b1-6)]Man(a1-6)[Gal(b1-3)GlcNAc(b1-3)Gal(b1-4)GlcNAc(b1-2)Man(a1-3)]Man(b1-4)GlcNAc(b1-4)[Fuc(a1-6)]GlcNAc
# Procedure, shortened: as §1
# [16] = target: Gal(b1-3)GlcNAc(b1-3)GalNAc
# Procedure, shortened: as §1
# [17] = target: Gal(b1-3)[Fuc(a1-4)]GlcNAc(b1-2)Man(a1-3)[Gal(b1-3)[Fuc(a1-4)]GlcNAc(b1-2)Man(a1-6)]Man(b1-4)GlcNAc(b1-4)[Fuc(a1-6)]GlcNAc
# Procedure, shortened: as §1
# [18] = target: Gal(b1-3)[Fuc(a1-4)]GlcNAc(b1-6)GalNAc
# Procedure, shortened: as §1
# [19] = target: Gal(b1-3)[Neu5Ac(a2-6)]GlcNAc(b1-4)Gal(b1-4)Glc
# Procedure, shortened: as §1
# [20] = target: Gal(b1-4)GlcNAc(b1-2)Man(a1-3)[Gal(b1-4)GlcNAc(b1-2)Man(a1-6)]Man(b1-4)GlcNAc(b1-4)[Fuc(a1-6)]GlcNAc
# Procedure, shortened: as §1
# [21] = target: Gal(b1-4)GlcNAc(b1-2)[Gal(b1-4)GlcNAc(b1-4)]Man(a1-3)[GlcNAc(b1-4)][Gal(b1-4)GlcNAc(b1-2)[Gal(b1-4)GlcNAc(b1-6)]Man(a1-6)]Man(b1-4)GlcNAc(b1-4)GlcNAc
# Procedure, shortened: as §1
# [22] = target: Gal(b1-4)GlcNAc(b1-2)[Gal(b1-4)GlcNAc(b1-6)]Man(a1-6)[Gal(b1-4)GlcNAc(b1-2)Man(a1-3)]Man(b1-4)GlcNAc(b1-4)GlcNAc
# Procedure, shortened: as §1
# [23] = target: Gal(b1-4)GlcNAc(b1-3)Gal(b1-4)GlcNAc(b1-2)Man(a1-3)[Gal(b1-4)GlcNAc(b1-3)Gal(b1-4)GlcNAc(b1-2)Man(a1-6)]Man(b1-4)GlcNAc(b1-4)GlcNAc
# Procedure, shortened: as §1
# [24] = target: Gal(b1-4)GlcNAc(b1-3)Gal(b1-4)GlcNAc(b1-2)Man(a1-3)[Gal(b1-4)GlcNAc(b1-3)Gal(b1-4)GlcNAc(b1-2)Man(a1-6)]Man(b1-4)GlcNAc(b1-4)[Fuc(a1-6)]GlcNAc
# Procedure, shortened: as §1
# [25] = target: Gal(b1-4)GlcNAc(b1-3)Gal(b1-4)GlcNAc(b1-3)Gal(b1-4)GlcNAc(b1-2)Man(a1-3)[Gal(b1-4)GlcNAc(b1-3)Gal(b1-4)GlcNAc(b1-3)Gal(b1-4)GlcNAc(b1-2)Man(a1-6)]Man(b1-4)GlcNAc(b1-4)GlcNAc
# Procedure, shortened: as §1
# [26] = target: Gal(b1-4)GlcNAc(b1-3)Gal(b1-4)GlcNAc(b1-3)Gal(b1-4)GlcNAc(b1-2)Man(a1-3)[Gal(b1-4)GlcNAc(b1-3)Gal(b1-4)GlcNAc(b1-3)Gal(b1-4)GlcNAc(b1-2)Man(a1-6)]Man(b1-4)GlcNAc(b1-4)[Fuc(a1-6)]GlcNAc
# Procedure, shortened: as §1
binder,measurement,setting,value
B1,glycan array binding signal (z-score),[1],-0.327
same,glycan array binding signal (z-score),[2],0.448
same,glycan array binding signal (z-score),[3],-0.27
same,glycan array binding signal (z-score),[4],0.625
same,glycan array binding signal (z-score),[5],5.37
same,glycan array binding signal (z-score),[6],0.299
same,glycan array binding signal (z-score),[7],-0.331
same,glycan array binding signal (z-score),[8],-0.315
same,glycan array binding signal (z-score),[9],2.74
same,glycan array binding signal (z-score),Fuc(a1-3)GlcNAc,-0.751
same,glycan array binding signal (z-score),[10],-0.141
same,glycan array binding signal (z-score),Gal(a1-3)Gal(b1-3)GlcNAc,0.751
same,glycan array binding signal (z-score),[11],1.4
same,glycan array binding signal (z-score),[12],2.46
same,glycan array binding signal (z-score),[13],0.227
same,glycan array binding signal (z-score),[14],-0.025
same,glycan array binding signal (z-score),Gal(b1-2)Gal,-0.585
same,glycan array binding signal (z-score),[15],2.19
same,glycan array binding signal (z-score),[16],0.422
same,glycan array binding signal (z-score),[17],-0.077
same,glycan array binding signal (z-score),[18],1.39
same,glycan array binding signal (z-score),[19],-0.128
same,glycan array binding signal (z-score),[20],-0.487
same,glycan array binding signal (z-score),[21],0.057
same,glycan array binding signal (z-score),[22],-0.632
same,glycan array binding signal (z-score),[23],3.98
same,glycan array binding signal (z-score),[24],0.897
same,glycan array binding signal (z-score),[25],6.89
same,glycan array binding signal (z-score),[26],0.266
